An excerpt weighted towards active compounds, which were near 11% of everything screened.
G9a block – qHTS Assay for Inhibitors of Histone Lysine Methyltransferase G9a; G9a H3K9 monomethylation, AlphaScreen, 2 h; Potency, µM (top dose mostly 102 µM), hits mostly inhibitors; actives 8.8% (n = 350,000); note: nearly all actives have a fitted effect of over 75% in size
Target sequence (Q96KQ7 913-1193 limits assumed): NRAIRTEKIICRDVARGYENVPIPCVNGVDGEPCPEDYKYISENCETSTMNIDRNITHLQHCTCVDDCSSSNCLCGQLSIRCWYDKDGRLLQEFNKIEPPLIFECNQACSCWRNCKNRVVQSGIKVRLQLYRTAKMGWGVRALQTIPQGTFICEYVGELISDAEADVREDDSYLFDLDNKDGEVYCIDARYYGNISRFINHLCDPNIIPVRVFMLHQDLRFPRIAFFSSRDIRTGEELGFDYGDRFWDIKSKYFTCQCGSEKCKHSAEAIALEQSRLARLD
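Signal arises when biotinylated H3K9 peptide, once monomethylated, bridges streptavidin donor and antibody-captured acceptor beads. Enzyme at 20 nM was preincubated 15 min with test compounds; peptide 500 nM and SAM 20 uM then reacted for 2 h.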
HP1b binding inh – HTS for Inhibitors of HP1-beta Chromodomain Interactions with Methylated Histone Tails; Chromobox protein homolog 1 (Homo sapiens), P83916; AlphaScreen HP1-beta / biotin-H3K9me3 peptide binding; Potency, µM (series often up to 114 µM), actives largely listed as inhibitors; actives 0.56% (n = 390,000); AID 540317, 2011; note: nearly all actives have a fitted effect of over 70% in size
Target sequence (P83916 whole entry, looked up): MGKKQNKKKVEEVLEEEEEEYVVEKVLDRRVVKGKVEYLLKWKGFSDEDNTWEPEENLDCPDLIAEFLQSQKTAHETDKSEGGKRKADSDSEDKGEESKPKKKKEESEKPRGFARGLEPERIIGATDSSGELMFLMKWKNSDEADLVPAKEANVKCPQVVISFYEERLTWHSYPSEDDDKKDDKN
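AlphaScreen: HP1-beta (50 nM) preformed 30 min with biotin-H3(1-18)K9me3 peptide (50 nM) in PBS pH 7.4, 0.01% Tween-20. Compound added for 30 min at RT, then streptavidin donor/nickel chelate acceptor beads (10 ug/mL) for 30 min.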
PLK1 PBD inh – qHTS for Inhibitors of PLK1-PDB (polo-like kinase 1 - polo-box domain): Primary Screen; Plk1 PBD binding of FITC phosphopeptide, fluorescence polarization; actives 2.8% (n = 360,000); Potency, µM, actives largely listed as inhibitors; Serine/threonine-protein kinase PLK1 (Homo sapiens), P53350; AID 720504, 2013; note: series mostly up to about 57 µM; nearly all actives have a fitted effect of over 65% in size
JMJD2A Tudor inh – qHTS Assay for Inhibitors of JMJD2A-Tudor Domain; Potency, µM (series often up to 114 µM), hits mostly inhibitors; actives 4.4% (n = 390,000); Lysine-specific demethylase 4A (Homo sapiens), O75164; AlphaScreen JMJD2A-Tudor / H3K4me3 peptide binding; note: nearly all actives have a fitted effect of over 50% in size
BAZ2B inh – qHTS Assay for Inhibitors of BAZ2B. Bromodomain adjacent to zinc finger domain protein 2B (Homo sapiens), Q9UIF8. AlphaScreen BAZ2B-H3K14Ac peptide displacement. Potency, µM (doses to about 114 µM), most hits filed as inhibitors. actives 4.4% (n = 360,000); note: nearly all actives have a fitted effect of over 60% in size
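AlphaScreen displacement of biotin-H3(5-23)K14Ac peptide (50 nM final) from BAZ2B (50 nM final) in PBS pH 7.4, 0.01% Tween-20; complex preformed 30 min RT, then compounds (top 110 uM) 30 min RT, beads 20 min dark.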
VDR inh – Inhibitors of the vitamin D receptor (VDR): qHTS | actives 0.93% (n = 400,000) | AID 504847, 2011 | VDR-SRC2-3 peptide fluorescence polarization, 2 h | Vitamin D3 receptor (Homo sapiens), P11473 | Potency, µM, most hits filed as inhibitors
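Fluorescence polarization assay measuring small-molecule disruption of VDR binding to the coregulator peptide SRC2-3. Compounds were pin-transferred (23 nl) into the reagent mix and incubated 2 h at room temperature before reading.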
A number is an active result; - = inactive; ? = inconclusive; . = no result given; [ ] = another dose, or the depositor's remark. Calls come from the whole dose curve; as a rule, active = well fitted curve in the direction sought with a large enough effect; inconclusive = small, poorly fitted or top-dose-only effect, or another doubt; inactive = no such curve, though single readings can be large; an effect the other way counts as inactive or inconclusive.

SMILES | G9a block | HP1b binding inh | PLK1 PBD inh | JMJD2A Tudor inh | BAZ2B inh | VDR inh
O=S(=O)(c1ccc(OC(F)(F)F)cc1)N1CCN(c2nc(-c3ccccc3)nc3ccccc23)CC1 | . | - | . | - | . | -
O=C(CSc1nnc2c3ccccc3c3ccccc3c2n1)Nc1ccccc1 | 45µM | . | . | . | - | .
O=C(CN(C(=O)CCC(=O)Nc1ccccn1)c1ccc(F)cc1)NCc1ccc(F)cc1 | - | - | - | - | - | -
Cc1cc(F)ccc1NC(=O)CCn1nc(C)c(S(=O)(=O)N2CCCCC2)c1C | - | - | . | - | - | -
CCOc1ccc(Nc2nc(N)c([N+](=O)[O-])c(N3CCOCC3)n2)cc1 | ? | - | - | - | - | -
CCN(CC)C(=N)/C(C#N)=N/Nc1ccccc1 | . | ? | - | 79.4µM | - | -
O=C(CSc1n[nH]c(-c2ccncc2)n1)Nc1ccccn1 | ? | - | - | 56µM | ? | -
CN(C)Cc1ccccc1-c1ccc2ncnc(NCc3cccs3)c2c1 | . | . | . | . | . | -
CCc1c(C)[nH]c2ccc(OC)cc2c1=S | 4.47µM | ? | 13.4µM | -[11.4 µM] | ? | -
CCC(=O)Nc1ccc(/C=C(\C(C)=O)C(=O)c2ccccc2)cc1 | . | - | - | - | - | ?
COc1ccc(N2CCN(Cc3cc(=O)oc4ccc(C)cc34)CC2)cc1 | - | - | - | - | - | -
COC(=O)C1=C(C)N(C)C(=O)/C1=C\c1cccs1 | ? | ? | - | ? | ? | -
CCCC(=O)N(Cc1cc(=O)[nH]c2ccccc12)c1ccc(OC)cc1 | ? | - | - | - | - | -
CCOC(=O)c1cnc(-c2ccccc2)nc1N1CCOCC1 | - | - | - | - | - | -
NC(=O)c1cc(-c2csc(-c3cccnc3)n2)ccc1O | 31.6µM | - | - | - | - | -
CC(=O)Nc1ccc(NC(=O)CCn2nnc3ccccc32)cc1 | . | ? | 18.9µM | ? | - | ?
Cc1nn(C(C)C(=O)O)c(C)c1[N+](=O)[O-] (stereo not given) | -[0.501 µM] | - | - | - | - | -
CN(C)CC(O)COc1cccc(OCC(O)CN(C)C)c1 (stereo not given) | -[12.7 µM] | - | - | - | - | -
CNc1ccc(Cl)nn1 | -[12.7 µM] | - | - | - | - | -
CCN(CC)C(=O)Cn1nnc2sc(-c3ccccc3)cc2c1=O | - | - | . | - | - | -
C#CCOCCOCCOCCNc1nc(N2CCN(C(=O)[C@H]([C@@H](C)CC)n3cc([C@@H](N)Cc4ccc(O)cc4)nn3)CC2)nc(N2CCN(C(=O)[C@H](Cc3ccc(O)cc3)n3cc([C@@H](N)C(C)CC)nn3)CC2)n1 (stereo not given in full) | ? | - | - | 22µM | 79µM | -
Cc1ccc(C(c2nnnn2Cc2cccs2)N2CCN(C(=O)c3ccco3)CC2)cc1 (stereo not given) | 40µM | - | - | ? | ? | -
Cc1nc(C(N)=O)nc2ccccc12 | - | - | - | - | - | -
CCOc1cccc(/C(O)=C2/C(=O)C(=O)N(CCOC)C2c2ccco2)c1 (stereo not given) | ? | - | - | 79µM | - | -
COC/C=C/C1=CC2=CC(=O)C(C)(OC(=O)c3cccs3)C(=O)C2=CO1 (stereo not given) | . | . | . | . | . | -
COc1cc(C2NC(=O)NC(C)=C2C(=O)Nc2cc(C)cc(C)c2)ccc1O (stereo not given) | - | - | . | - | - | -
CCN(CC(=O)Nc1ccc(NC(C)=O)cc1)C(=O)CCCc1nc2ccccc2c(=O)[nH]1 | - | - | - | - | - | -
O=C(Nc1cccc(-c2nc3cccnc3s2)c1)c1cccc(Br)c1 | 18µM | - | . | - | - | -

Assay outcomes deposited in PubChem by National Center for Advancing Translational Sciences (NCATS).
